aSyn UTR act: Activators via SNCA 5'UTR binding, MLPCN | alpha-synuclein 5'UTR reporter, activators screen | activity score, % (tested at 7.5 µM), hits read low | actives 7.1% (n = 300,000) | AID 1814, 2009; in the data active means activity score below about -60%
* hit, by the source's call. These entries were drawn from the full list.

SMILES | aSyn UTR act
Cc1ccc(NC(=O)c2ccc(OC(=O)COc3cccc(Cl)c3)cc2)cc1 | -130*
O=C(NC1=NCCS1)c1ccc(C(F)(F)F)cc1 | -123*
CC(Oc1ccc(Br)cc1Cl)C(=O)Nc1ccncc1 (centres undefined) | -84*
O=C(CSc1nnnn1-c1ccccc1)c1ccco1 | -63*
O=C(/C=C/c1ccc2c(c1)OCO2)Nc1nc(-c2ccc(F)cc2)cs1 | -62*
COc1ccc(CNC(=O)c2c(C)oc3c2C(=O)c2ccccc2C3=O)cc1 | 103
COc1ccc(OC)c(/C=C/C(=O)NC2=NCCS2)c1 | -71*
COc1ccc(C(=O)CNc2ccccc2Br)cc1 | -181*
Cc1cccc2cc(C#N)c(NCc3ccccc3)nc12 | -76*
Cc1cc(CN(C)C(=O)c2cc(COc3ccc(C)c(C)c3)on2)on1 | -159*
CC(C)CCNC(=O)c1ccc(Cl)c(N)c1 | -81*
CC(C)c1ccc(NC(=O)Nc2cnccn2)cc1 | -212*
Cc1ccc(COc2ccccc2C(=S)N2CCCC2)cc1 | -76*
O=C(CNS(=O)(=O)c1ccc2ccccc2c1)OCc1csc(-c2ccccc2)n1 | -62*
O=C(Cc1ccccc1[N+](=O)[O-])OCC(=O)c1c[nH]c2ccccc12 | -69*
O=C(CCl)N(C/C=C/c1ccccc1)c1ccc2c(c1)OCCO2 | -81*
CCc1nc(SCC#N)c(C#N)cc1C | 69
Cc1cc(C)c(C(=O)/C=C/c2ccc(C(C)C)cc2)c(=O)[nH]1 | -91*
C=C(C)C1Cc2cc3ccc(=O)oc3cc2O1 (centres undefined) | -65*
Cc1nc(NC(=O)c2ccc3c(c2)OCO3)ccc1Br | -140*
CCc1cccc(NC(=S)N2CCC(c3ccccc3)C2)c1 (centres undefined) | -88*
COc1ccc(-c2nc(-c3ccncc3)no2)cc1OC | -121*
CCOc1cc(/C=C/C(=O)c2ccc3c(c2)OCCO3)ccc1OCC(=O)N(C)C | -185*
Cn1c(O)c(N=NC(=S)Nc2ccccc2F)c2cc(S(=O)(=O)N3CCOCC3)ccc21 | 95
O=C(O)c1cccc2c1-c1ccccc1/C2=N\Nc1ccccc1 | -83*
SMILES | aSyn UTR act
COc1cccc(OCc2cc(C(=O)N3CCCC3c3ccccn3)no2)c1 (centres undefined) | -84*
O=C(Nc1ccc(Br)cc1)Nc1ccccc1F | -232*
O=C(NCc1ccco1)c1cc2c(s1)CCCCC2 | -218*
CCOC(=O)/C=c1\s/c(=C\c2c(OC)ccc3ccccc23)c(=O)n1CC(=O)NCC1CCCO1 (centres undefined) | 71
O=C(O)c1ccc(N/N=C/c2ccc3c(c2)OCO3)cc1 | 94
O=C(NC(=S)Nc1ccc(CN2CCCCC2)cc1)c1cc2ccccc2o1 | -68*
CCS(=O)(=O)c1ccc(OC)c(N=Nc2ccc(O)c3ncccc23)c1 | 66
COC(=O)c1nn(-c2ccc3c(c2)OCO3)cc1O | -86*
COc1ccc(C(=O)/C=C/C(=O)N(CC(=O)NCCC(C)C)Cc2cccs2)c(O)c1 | 61
COc1ccc(C(=O)NCCS(=O)(=O)NCCc2ccccc2)cc1 | -72*
O=C(CSc1nnc(-c2ccccc2Br)o1)N1CCOCC1 | -111*
COc1ccc(C(=O)N2CCN(Cc3ccc4c(c3)OCO4)CC2)cc1[N+](=O)[O-] | 46
Cc1cc(OCCN2CCOCC2)ccc1[N+](=O)[O-] | -80*
COc1cc(/C=C/[N+](=O)[O-])ccc1OC(=O)c1cc2ccccc2oc1=O | -102*
CCCCCCCCCCCCCCCCn1cc[n+](C)c1 | 141
Cc1sc(=NC(=O)c2ccco2)n(C)c1-c1ccc(F)cc1 | -113*
C=CCc1ccc(OCc2ccc(C(=O)OC)o2)c(OC)c1 | -121*
COc1ccc(C(=O)NC(=S)Nc2ccccc2F)cc1 | -199*
CCc1nnc(NC(=O)c2ccc(-c3ccccc3F)o2)s1 | -65*
O=C(c1cccs1)N1CCN(c2nc3c(F)cc(F)cc3s2)CC1 | -78*
Cc1ccc(NC(=O)Nc2cccc(F)c2)nc1 | -176*
Cc1ccc(S(=O)(=O)Nc2cccc3cccnc23)cc1 | 63
C#CC(C)(C)NC(=O)c1ccc(-c2ccccc2F)cc1 | -89*
CNC(=O)c1c(NC(=O)c2cccc(C)c2)sc2c1CCC2 | -213*
CN(C)CCN(C(=O)/C=C/c1cccs1)c1nc2c(F)cc(F)cc2s1 | 96
SMILES | aSyn UTR act
COc1ccc(-n2c(C)cc(C(=O)CCl)c2C)cc1 | 65
CCN(CC)c1ccc(/C=N/N=C(N)N)c(O)c1 | 87
Cc1nc2sc(-c3ccccc3)cc2c(=O)n1-n1cccc1 | -189*
Cc1cc(NC(=O)COc2ccccc2C)no1 | -116*
O=C(N/N=C/c1cc([N+](=O)[O-])ccc1O)c1cccc2cc[nH]c12 | 68
O=C(NC1CCCc2ccccc21)c1n[nH]c(=O)c2ccccc12 (centres undefined) | 88
Cc1nc(SCC(=O)c2cccs2)c2oc3ccccc3c2n1 | -134*
Cc1ccccc1OCC(=O)Nc1ccc(N2CCN(C)CC2)c(Cl)c1 | -140*
COc1ccc(O)c(/C=C(\C#N)C(=O)Nc2cccnc2)c1 | -80*
O=C(Nc1ccc2oc(-c3ccccc3)nc2c1)c1ccc2c(c1)OCCO2 | -66*
CC1CCN(c2nc3ccc(C(=O)NCCCN4CCCCC4C)cc3s2)CC1 (centres undefined) | -277*
Cc1nc(NC(=O)c2cccnc2)ccc1Br | -83*
Nc1[nH]c(N=NC(=O)c2ccccc2O)c2ccccc12 | -150*
Cc1cccc(C)c1OCC(=O)Nc1ccc2c(c1)OCCO2 | -158*
Cn1cnnc1SCc1ccc(-c2ccc(Br)cc2)o1 | -72*
O=[N+]([O-])c1ccc(O)c(/C=N/Nc2ccccc2Cl)c1 | -85*
O=C(Nc1nc(-c2nc3ccccc3s2)cs1)C1COc2ccccc2O1 (centres undefined) | -136*
O=C(CSc1nnc(NC(=O)c2ccc(F)cc2)s1)NC1CC1 | -79*
Cc1cccc(/C=N/NC(=O)c2ccc(Br)cc2)c1 | -90*
COc1ccc(NC(=O)Nc2ccc(F)cc2F)cc1 | -139*
Cc1cc(C)cc(NC(=O)C(=O)NCCCN2CCCC2=O)c1 | -106*
Cc1ccc(C(=O)Nc2ccccc2OC(F)F)cc1 | -62*
CCSc1nnc(NC(=O)COc2ccccc2[N+](=O)[O-])s1 | -114*
CCCc1cc(C(=O)Nc2ccc(CC)cc2)no1 | -169*
Clc1cccc(CSc2ncn(-c3ccccc3)n2)c1 | -67*
SMILES | aSyn UTR act
COC(=O)c1ccc(C)c(NC(=O)CN(c2cc(OC)ccc2OC)S(C)(=O)=O)c1 | -88*
O=[N+]([O-])c1ccc(-n2cc(-c3ccccc3)nn2)cc1 | -80*
COc1cc(/C=N/NC(=S)Nc2cccc(C(=O)O)c2)ccc1O | 70
O=C(c1ccccc1)n1c(=S)nc2ccccn21 | -124*
O=C(Cc1c(Cl)cccc1Cl)OCc1ccccn1 | -124*
O=C(NNC(=O)c1ccc(-c2ccccc2)cc1)c1ccccc1 | -64*
COc1ccccc1C(=O)Nc1nnc(C)s1 | -211*
Clc1ccsc1-c1ccc2ccccc2n1 | -113*
Cc1ccc2nc(-c3ccccc3)cn2c1 | 120
NC(=O)c1cc2ccccc2o/c1=N/NC(=O)c1cccs1 | -63*

Screens: PubChem BioAssay, Broad Institute
